Assay results published in PubChem BioAssay (NCATS).
The source made the active and inactive calls. Calls follow the shape of the full dose curve.

Details: Ebola virus entry cell assay, ratio channel

Row | Compound | outcome | AC50
1 | C[C@]1(O)CC[C@H]2[C@@H]3CCC4=CC(=O)CC[C@]4(C)[C@@]3(F)[C@@H](O)C[C@@]21C | inactive | 
2 | CCN(CC)C(=O)[C@]1(c2ccccc2)C[C@@H]1CN | inactive | 
3 | CCOC(=O)[C@H](CCc1ccccc1)N[C@H]1CCCN2CCC[C@@H](C(=O)O)N2C1=O | inactive | 
4 | CC(C)(S)[C@@H](N)C(=O)O | inactive | 
5 | C[C@@H]1O[C@@H]1P(=O)(O)O | inactive | 
6 | CO[C@H]1C=CO[C@@]2(C)Oc3c(C)c(O)c4c(O)c(c(/C=N/N5CCN(C6CCCC6)CC5)c(O)c4c3C2=O)NC(=O)/C(C)=C\C=C[C@H](C)[C@H](O)[C@@H](C)[C@@H](O)[C@@H](C)[C@H](OC(C)=O)[C@@H]1C | inactive | 
7 | COc1cc(Br)c(C[N+]2(CCOCCC3CCC4CC3C4(C)C)CCOCC2)cc1OC (centres undefined) | inactive | 
8 | CC(C)CN(C[C@@H](O)[C@H](Cc1ccccc1)NC(=O)O[C@@H]1CCOC1)S(=O)(=O)c1ccc(N)cc1 | inactive | 
9 | CCC[C@@]1(CCc2ccccc2)CC(O)=C([C@H](CC)c2cccc(NS(=O)(=O)c3ccc(C(F)(F)F)cn3)c2)C(=O)O1 | inactive | 
10 | CO/N=C(\C(=O)N[C@@H]1C(=O)N2C(C(=O)O)=CCS[C@H]12)c1csc(N)n1 | inactive | 
11 | Nc1nc(NC2CC2)c2ncn([C@@H]3C=C[C@@H](CO)C3)c2n1 | inactive | 
12 | CC(CCc1ccccc1)NCC(O)c1ccc(O)c(C(N)=O)c1 (centres undefined) | inactive | 
13 | CN[C@H](CC(C)C)C(=O)N[C@H]1C(=O)N[C@@H](CC(N)=O)C(=O)N[C@H]2C(=O)N[C@H]3C(=O)N[C@H](C(=O)N[C@@H](C(=O)O)c4cc(O)cc(O)c4-c4cc3ccc4O)[C@H](O)c3ccc(c(Cl)c3)Oc3cc2cc(c3O[C@@H]2O[C@H](CO)[C@@H](O)[C@H](O)[C@H]2O[C@H]2C[C@](C)(N)C(O)[C@H](C)O2)Oc2ccc(cc2Cl)[C@H]1O (some centres undefined) | inactive | 
14 | C[C@@H]1[C@H](O)[C@@H](C)/C=C/C=C\C=C\C=C\C=C\C=C\C=C\[C@H](O[C@@H]2O[C@H](C)[C@@H](O)[C@H](N)[C@@H]2O)C[C@@H]2O[C@](O)(C[C@@H](O)C[C@@H](O)[C@H](O)CC[C@@H](O)C[C@@H](O)CC(=O)O[C@H]1C)C[C@H](O)[C@H]2C(=O)O (stereo in doubt) | inactive | 
15 | CCCCCCCN(CC)CCCC(O)c1ccc(NS(C)(=O)=O)cc1 (centres undefined) | inactive | 
16 | CCOC(=O)[C@H](CCc1ccccc1)N[C@@H](C)C(=O)N1[C@H](C(=O)O)C[C@H]2CCCC[C@@H]21 | inactive | 
17 | CCOC(=O)C1=C[C@@H](OC(CC)CC)[C@H](NC(C)=O)[C@@H](N)C1 | inactive | 
18 | CN[C@@H]1[C@H](O[C@H]2[C@H](O[C@H]3[C@H](O)[C@@H](O)[C@H](N=C(N)N)[C@@H](O)[C@@H]3N=C(N)N)O[C@@H](C)[C@]2(O)C=O)O[C@@H](CO)[C@H](O)[C@H]1O | inactive | 
19 | CN(C)CCc1c[nH]c2ccc(Cn3cncn3)cc12 | inactive | 
20 | CC(C)CN(C[C@@H](OP(=O)(O)O)[C@H](Cc1ccccc1)NC(=O)O[C@H]1CCOC1)S(=O)(=O)c1ccc(N)cc1 | inactive | 

Row | Compound | outcome | AC50
21 | CN1C(=O)OC(C)(C)C1=O | inactive | 
22 | Nc1nc(/C(=C/CC(=O)O)C(=O)N[C@@H]2C(=O)N3C(C(=O)O)=CCS[C@H]23)cs1 | inactive | 
23 | CC(C)(C)NC(=O)[C@@H]1C[C@@H]2CCCC[C@@H]2CN1C[C@@H](O)[C@H](Cc1ccccc1)NC(=O)[C@H](CC(N)=O)NC(=O)c1ccc2ccccc2n1 | inactive | 
24 | COc1cc(NS(C)(=O)=O)ccc1Nc1c2ccccc2nc2ccccc12 | inactive | 
25 | CCCc1nc(C(C)(C)O)c(C(=O)OCc2oc(=O)oc2C)n1Cc1ccc(-c2ccccc2-c2nn[nH]n2)cc1 | inactive | 
26 | O=P(O)(O)C(O)(Cn1ccnc1)P(=O)(O)O | inactive | 
27 | CO/N=C(\C(=O)N[C@@H]1C(=O)N2C(C(=O)O)=C(C[N+]3(C)CCCC3)CS[C@H]12)c1csc(N)n1 | inactive | 
28 | CC(C)[C@H]1C(=O)N2CCC[C@H]2[C@]2(O)O[C@](NC(=O)[C@@H]3C[C@@H]4c5cccc6[nH]cc(c56)C[C@H]4N(C)C3)(C(C)C)C(=O)N12 | inactive | 
29 | CC(=O)N1CCN(c2ccc(OC[C@H]3CO[C@](Cn4ccnc4)(c4ccc(Cl)cc4Cl)O3)cc2)CC1 | inactive | 
30 | CC(C=CC1=C(C)CCCC1(C)C)=CC=CC(C)=CC(=O)O | inactive | 
31 | CC(C)[C@H](N)C(=O)OCC(CO)OCn1cnc2c(=O)[nH]c(N)nc21 (some centres undefined) | inactive | 
32 | COc1cc([C@@H]2c3cc4c(cc3[C@@H](O[C@@H]3O[C@@H]5CO[C@@H](C)O[C@H]5[C@H](O)[C@H]3O)[C@H]3COC(=O)[C@H]23)OCO4)cc(OC)c1O | inactive | 
33 | CC(=O)O[C@H]1C(=O)[C@@]2(C)[C@H]([C@H](OC(=O)c3ccccc3)[C@]3(O)C[C@H](OC(=O)[C@H](O)[C@@H](NC(=O)c4ccccc4)c4ccccc4)C(C)=C1C3(C)C)[C@]1(OC(C)=O)CO[C@@H]1C[C@@H]2O | inactive | 
34 | CCC(=O)NCCC1CCc2ccc3c(c21)CCO3 (centres undefined) | inactive | 
35 | CC(C)(C)NC[C@H](O)COc1ccccc1C1CCCC1 |  | 3.55 µM (active)
36 | CC1(C)S[C@@H]2[C@H](NC(=O)[C@H](N)c3ccc(O)cc3)C(=O)N2[C@H]1C(=O)O | inactive | 
37 | CC(C)(O/N=C(\C(=O)N[C@@H]1C(=O)N2C(C(=O)[O-])=C(C[n+]3ccccc3)CS[C@H]12)c1csc(N)n1)C(=O)O | inactive | 
38 | O=C(OC1C[C@@H]2CC3C[C@H](C1)N2CC3=O)c1c[nH]c2ccccc12 (some centres undefined) | inactive | 
39 | NC[C@H]1O[C@H](O[C@H]2[C@H](O)[C@@H](O[C@H]3O[C@H](CO)[C@@H](O)[C@H](N)[C@H]3O)[C@H](N)C[C@@H]2N)[C@H](O)[C@@H](O)[C@@H]1O | inactive | 
